Out of some 94,000 compounds screened, about 20 (0.02%) were called active. Inconclusive results (about 1%) are left out. The list is a sample of the results. Values without a mark were called inactive. The call rests on the fitted dose curve; in most records, active means well fitted activation curve with a large enough effect; inconclusive means small, poorly fitted or top-dose-only effect; inactive means flat fitted curve, though single readings scatter.

The nature of this test: qHTS of alpha-syn Inhibitors: NCGC Sytravon Library Screen. Further: 0% is about no effect. To be noted: S. cerevisiae alpha-synuclein toxicity rescue, BacTiter-Glo growth, 24 h; series mostly up to 46.1 µM; growth rescue (activation): at the top concentration. An excerpt:
The goal of this project is to identify new chemical probes capable of reversing the toxicity associated with the Parkinson disease-related protein, alpha-synuclein. Compounds will be selected on their ability to restore growth in yeast cells expressing toxic levels of alpha-synuclein. These compounds will provide a complementary approach to deciphering the tangled mechanisms of toxicity and protection that we have uncovered through genome-wide genetic screens and are beginning to uncover in a large-scale proteomics analysis with mass spectroscopy. To this end, a miniaturized assay was developed to be screened against the Molecular Libraries Small Molecule Repository (MLSMR) to discover alpha-synuclein inhibitors. […] The phenotype of interest will be that of an Activator and this screen is run against the NCGC Sytravon Library collection. NIH Chemical Genomics Center [NCGC] NIH Molecular Libraries Probe Centers Network [MLPCN] MLPCN Grant: NS060957 Assay Submitter (PI): Susan Lindquist, Whitehead Institute/MIT
Dispense 2.5 microL yeast galactose medium per 1536-well plate, pin compound, dispense 2.5 microL alpha-synuclein expressing yeast in galactose medium at OD600=0.02 (pregrown in raffinose medium to mid-log phase) per well, incubate for 24 hr at 30 deg C, and cell growth will be measured using 5 microL of Bactiter/Glo reagent to entire plate and read using Luminescence Protocol in ViewLux.
A general note: In qHTS, concentration-response curves come from the screen itself.
For `CC(=O)Nc1ccc(C=CC(=O)c2ccc([N+](=O)[O-])cc2)cc1`, the “growth rescue (activation)” value was 5.68%. Take `CC1CCCC(NC(=O)COC(=O)c2ccccc2C(=O)N(C)C2CCCCC2)C1C` (centres undefined): the “growth rescue (activation)” value was -3.25%.

As for `Cc1cc(=O)oc2c3c(cc(OCC(=O)NCCC(=O)N[C@@H](C)C(=O)O)c12)OC(C)(C)CC3`, the “growth rescue (activation)” value is 3.65%. Turning to `COc1ccc(CN2C[C@H]3CON(C)[C@H]3C[C@H]2c2ccc(-c3cccc(F)c3)cc2)cc1`, the “growth rescue (activation)” value is 0.355%. As to `O=C(COC(=O)CCc1ccc(S(=O)(=O)N2CCOCC2)cc1)Nc1cccc(Cl)c1`, the “growth rescue (activation)” value is -1.34%. Turning to `CC(=O)NC1C(Oc2ccc(C=O)cc2)OC(COC(C)=O)C(OC(C)=O)C1OC(C)=O` (centres undefined), the “growth rescue (activation)” value is 3.09%.

As to `CCc1ccccc1OCC(=O)Nc1nnc(C2CC2)s1`, the “growth rescue (activation)” value is -0.762%. The figure for `C=C(C)CNC(=O)c1ccc(OC2CCN(C(=O)COC)CC2)cc1` is 4.36%. As to `COc1ccc(CCNC(=O)C(=O)NCC2CCCN2S(=O)(=O)c2cccs2)cc1OC` (centres undefined), the “growth rescue (activation)” value is 8.88%.

On to `CC1(C)OC(=O)C2=C(CC(c3ccccc3)OC2CCc2ccccc2)O1` (centres undefined), for which the “growth rescue (activation)” value was -5.04%. The figure for `CCOC(=O)C=Cc1ccc(C(=O)OCC)[nH]1` is 7.29%; for `CCOn1c(=O)c(=O)n(O)c2ccccc21` it is -0.897%; for `COc1ccc(NS(=O)(=O)c2ccc(F)cc2F)cn1` it is 4.98%. The value for `CC(C)CN(C(=O)COC(=O)c1ccc(Cl)c(N)c1)c1c(N)n(Cc2ccccc2)c(=O)[nH]c1=O` was -2.42%; that for `CC(=O)c1sc(N)nc1C` was -4.44%.

Regarding `O=C1COc2ccc(S(=O)(=O)NCCc3ccc(Cl)cc3)cc2N1`, the “growth rescue (activation)” value is 0.307%.

As to `CCCCn1c(N)c(N(CC(C)C)C(=O)C2CSC3(C)CCC(=O)N23)c(=O)[nH]c1=O` (centres undefined), the “growth rescue (activation)” value is 5.73%.

Take `O=C(CN1C(=O)NC2(CCc3ccccc32)C1=O)NC1CCCCC1` (centres undefined): the “growth rescue (activation)” value is -10.1%. On to `Cc1cc(C)c(NC(=O)CN2C(=O)NC(Cc3ccccc3)C2=O)c(C)c1` (centres undefined), for which the “growth rescue (activation)” value is -1.11%.

For the molecule `O=C(O)c1ccccc1Cc1ccc(F)c2ccccc12`, the “growth rescue (activation)” value is -44.2%. `CC(C)CCN1CCN(Cc2ccc(C(F)(F)F)cc2)CC1CCO` (centres undefined): the “growth rescue (activation)” value was 3.51%. The value for `Cc1ccc(C)c(OCCC(=O)OCC(=O)c2ccc3c(c2)NC(=O)CO3)c1` was 1.8%. Turning to `CC(=O)Nc1ccc(NC(=O)CSc2ncnc3c2cnn3Cc2ccccc2)cc1`, the “growth rescue (activation)” value was 5.2%. The value for `CCCc1cc(=O)[nH]c(SCc2cc(=O)oc3c(C)c(C)ccc23)n1` was 2.67%; that for `Cc1c(NC(=O)C(C)OC(=O)c2c3c(nc4ccccc24)CCC(C)C3)c(=O)n(-c2ccccc2)n1C` (centres undefined) was -4.21%.

On to `Cc1cc(C(=O)CCC(=O)NNC(=O)c2ccccc2O)c(C)s1`, for which the “growth rescue (activation)” value is -2.99%. The figure for `Cc1ccc(OCCC(=O)OCC(=O)N2c3ccccc3NC(=O)C2(C)C)cc1` is 2.18%; for `O=C(CN1CCOCC1)Nc1cccc([N+](=O)[O-])c1` it is -0.986%. The value for `c1ccc(-c2nnc(N3CCOCC3)c3ccccc23)cc1` was 3.62%. The value for `CCOCc1nnc(NC(=O)CCS(=O)(=O)Cc2ccccc2)s1` was 2.27%; that for `CCCC(C(=O)NC1CCCC1)N(C(=O)Cn1nnc(-c2ccc(C)o2)n1)c1cccc(O)c1` (centres undefined) was -2.04%; that for `CCN(C(=O)CSc1nnnn1-c1ccccc1OC)C1CCS(=O)(=O)C1` (centres undefined) was 16.7%.

Consider `O=c1[nH]c2ccc(S(=O)(=O)N3CCCC3)cc2[nH]1`, for which the “growth rescue (activation)” value is 0.361%. The value for `Cc1nnc(SCCCCSc2nnc(C)c(=O)[nH]2)[nH]c1=O` was 1.74%; that for `COc1ccc(N2CCN(C(=S)Nc3ccc(S(N)(=O)=O)cc3)CC2)cc1` was -4.62%; that for `COc1ccc(/C=N/S(=O)(=O)c2ccccc2)cc1OC` was -2.84%. The figure for `Cc1ccc([C@H]2N[C@]3(CCCN(CC4CCCCC4)C3=O)[C@H]3C(=O)N(Cc4ccccc4)C(=O)[C@@H]23)cc1` is 4.32%. Turning to `CCCCn1c(N)c(N(CCOC)C(=O)c2sc3ccccc3c2Cl)c(=O)[nH]c1=O`, the “growth rescue (activation)” value is 11.1%. With `CC(=O)NCc1ccc(S(=O)(=O)NC2CCN(Cc3ccccc3)CC2)cc1`, the “growth rescue (activation)” value is -8.63%. The value for `CCN(CC(=O)Nc1c(F)cccc1F)C(=O)c1ccc(Sc2nncn2C)c([N+](=O)[O-])c1` was 0.905%. Take `O=c1[nH]nc(SCCS(=O)(=O)c2ccc(F)cc2)n1-c1ccccc1C(F)(F)F`: the “growth rescue (activation)” value was 3.73%.

Consider `Cc1sc2nc(CSCC(=O)NC3CCCCC3)[nH]c(=O)c2c1C`, for which the “growth rescue (activation)” value was 2.44%. Regarding `CC1(C)C[C@H]2C3=CCC4[C@@]5(C)CC[C@H](O)[C@](C)(CO)C5CC[C@@]4(C)[C@]3(C)C[C@@H](O)[C@@]2(CO)[C@@H](O)[C@@H]1O` (some centres undefined), the “growth rescue (activation)” value is 1.74%. The figure for `Cc1c(C(=O)NC(C)C2CC3CCC2C3)cccc1[N+](=O)[O-]` (centres undefined) is 11.3%; for `O=C(CCNC(=O)c1ccc([N+](=O)[O-])cc1)NC1CCCCC1` it is 1.09%. The figure for `Cn1c(CSCC(=O)Nc2ccccc2)nnc1SCc1ccccc1` is -12.3%; for `Cc1cccc(N(CC(=O)N2CCCC2)S(C)(=O)=O)c1C` it is -7.71%; for `CN(C)C(CNC(=O)c1cc(Br)c(Br)s1)c1ccco1` (centres undefined) it is 3.91%.

With `Cc1ccc(CN2CCC(N3CCC(C(=O)NCC4CCCO4)CC3)CC2)o1` (centres undefined), the “growth rescue (activation)” value was -3.72%.

For the molecule `O=C(NCCS(=O)(=O)NCc1ccc(Cl)cc1)c1ccccc1`, the “growth rescue (activation)” value is -1.84%. The figure for `CC1=C(C(=O)N2CCOCC2)CC(CC(=O)NCc2ccco2)C(=O)N1Cc1ccc(F)cc1` (centres undefined) is -7.62%; for `Cc1ccc(C)n1NC(=O)c1ccc([N+](=O)[O-])cc1` it is -1.43%. `COc1ccc(-c2cc(=O)oc3cc(OC(C)C(=O)NCC4CCC(C(=O)O)CC4)ccc23)cc1` (centres undefined): the “growth rescue (activation)” value was -0.947%.

As for `CCOc1ccc(C(=O)CCC(=O)NC2=NCCS2)cc1`, the “growth rescue (activation)” value was -17.3%.

`O=C1N/C(=C/c2cccs2)C(=O)N1Cc1ccc(F)cc1`: the “growth rescue (activation)” value is -2.61%. `C/C(COc1ccccc1)=N\NC(=O)c1nnn(-c2nonc2N)c1-c1ccc(C)cc1`: the “growth rescue (activation)” value is -12.9%.

Consider `CCCCn1c(N)c(N(CC(C)C)C(=O)c2cccc(S(=O)(=O)N3CCN(C(C)=O)CC3)c2)c(=O)[nH]c1=O`, for which the “growth rescue (activation)” value was -0.923%.

In the case of `O=C(c1ccc(C(F)(F)F)cc1)C1CCCN(C(=O)c2csnn2)C1` (centres undefined), the “growth rescue (activation)” value is 0.0205%. The value for `COc1ccc(/C=C/CN2CCN(Cc3ccc(C)cc3)C(CCO)C2)cc1` (centres undefined) was -4.89%; that for `CCOc1ccc(S(=O)(=O)N2CCCC(C(=O)N3CCC(C(N)=O)CC3)C2)cc1Cl` (centres undefined) was -12.6%; that for `NS(=O)(=O)c1ccc(NC(=S)NNC(=O)c2cccs2)cc1` was 0.938%. For `O=C(COc1ccccc1O)NC1CCCC1`, the “growth rescue (activation)” value is 5.21%. Regarding `CC1=C(C(=O)N2CCOCC2)CC(CC(=O)NCCN2CCOCC2)C(=O)N1CCC1=CCCCC1` (centres undefined), the “growth rescue (activation)” value is 2.47%. On to `COc1ccccc1C(=O)NC(=O)COC(=O)c1ccco1`, for which the “growth rescue (activation)” value is 4.89%.

(Values after PubChem BioAssay AID1347070 (National Center for Advancing Translational Sciences (NCATS), 2019).)
